For four molecules, outcome and AC50 results are on record in PubChem BioAssay AID2284201 (EPA ToxCast).

Activity calls are given as the source filed them. Rule for the calls: active = hit-call score of the fitted dose curve at least 0.9, where 1 is the maximum; inactive = score below 0.9.

Sequence of SLC6A2 (gene 6530) (P23975 whole entry, looked up): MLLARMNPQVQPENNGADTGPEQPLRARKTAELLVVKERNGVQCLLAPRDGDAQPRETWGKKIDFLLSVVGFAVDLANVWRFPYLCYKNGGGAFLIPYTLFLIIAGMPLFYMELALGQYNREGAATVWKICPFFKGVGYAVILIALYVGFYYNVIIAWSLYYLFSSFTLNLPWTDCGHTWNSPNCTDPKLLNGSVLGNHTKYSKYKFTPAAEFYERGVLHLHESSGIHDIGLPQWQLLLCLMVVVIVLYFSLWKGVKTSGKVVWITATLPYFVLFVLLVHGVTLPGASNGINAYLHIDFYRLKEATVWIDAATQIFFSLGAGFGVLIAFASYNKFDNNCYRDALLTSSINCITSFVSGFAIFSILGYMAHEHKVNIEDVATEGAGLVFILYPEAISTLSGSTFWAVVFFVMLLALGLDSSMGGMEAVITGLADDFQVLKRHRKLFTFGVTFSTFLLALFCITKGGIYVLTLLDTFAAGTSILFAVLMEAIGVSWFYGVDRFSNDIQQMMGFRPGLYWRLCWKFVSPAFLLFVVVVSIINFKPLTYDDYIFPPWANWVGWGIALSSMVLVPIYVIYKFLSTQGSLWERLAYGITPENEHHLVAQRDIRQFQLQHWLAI

The test has as its target SLC6A2 (gene 6530) (UniProt P23975). The test can be described thus: ERF_FR_TR_hSLC6A2: Eurofins (ERF) Radioligand Transport Binding LeadHunter Assay for human Norepinephrine NET Antagonism, conducted at France lab site. As to the method:
ERF_FR_TR_hSLC6A2 is a biochemical, single-readout assay that uses extracted gene-proteins in a cell-free assay. Measurements were taken 2 hour after chemical dosing in a 96-well plate. See NET Human Norepinephrine Transporter Binding (Antagonist Radioligand) Assay, Cerep.ERF_FR_TR_hSLC6A2 is an assay component calculated from the ERF_FR_TR_hSLC6A2 assay. It is designed to measure radioligand binding using a type of binding reporter as detected by scintillation counting with radiometry technology.Data from the assay component ERF_FR_TR_hSLC6A2 was analyzed at the assay endpoint, ERF_FR_TR_hSLC6A2, in the positive analysis fitting direction relative to DMSO as the negative control and baseline of activity. Using a type of binding reporter, loss-of-signal activity can be used to understand changes in enzymatic activity as they relate to gene SLC6A2. To generalize the intended target to other relatable targets, this assay endpoint is annotated to the transporter intended target family, where the subfamily is SLC6 / Monoamine.
Human cells are incubated for 120 minutes at 4C with [3H]nisoxetine (1 nM) ligand and protriptyline as control inhibitor. Test Sample Requirements: Minimum for 1) Screen: 60 ul of 10 mM stock -OR- 1 mg (pre-weighed) for 10 uM final testing. 2) Dose Response: 90 ul of 10 mM stock -OR- 1 mg (pre-weighed) for a top concentration at 10 uM.
As for `COc1cc(CCC(=O)CC(=O)CCc2ccc(O)c(OC)c2)ccc1O`, the molecule was called inactive. For the molecule `COc1cc(/C=C/C(=O)CC(=O)/C=C/c2ccc(O)c(OC)c2)ccc1O`, the half-maximal activity concentration (AC50) is 2630 nM (active). Same read-out and setting: as for `O=C(/C=C/c1ccc(O)cc1)CC(=O)/C=C/c1ccc(O)cc1`, the figure is 2120 nM (active). With `CCCCC[C@H](O)CC(=O)CCc1ccc(O)c(OC)c1`, the call was inactive.
